# Compound activity as filed in PubChem BioAssay.
# Only some compounds are listed: those with a hit (about 1.1% of all), similar ones and a draw of the others.
# Autofluor Jurkat: autofluorescence counter-screen for VLA-4 integrin assays; Jurkat cells, compound autofluorescence, flow cytometry; active compounds read high; 1 = vehicle-only cell background; fluorescence ratio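 (tested at 10 µM compound in the well)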; 24,000 compounds, 0.61% hits; AID 576;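 active means fluorescence ratio above 2.44, which is 1 plus 3 SD of all ratios; inconclusive means signal too bright to measure linearly, ratio around 10 or more; inactive means fluorescence ratio below 2.44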;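 further: green fluorescence of cells measured with 488 nm excitation and 530 nm emission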
# Proteasome disasm: blocks ATP-dependent breakdown of the yeast 26S proteasome; anti-FLAG beads, GFP-proteasome disassembly, flow cytometry; inhibition of disassembly, % (concentration not given with the values); 24,000 compounds, 0.2% hits; AID 751;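 active means inhibition of disassembly above about 33%, limit read from the data; inconclusive means likely self-fluorescent, control bead median signal at least 40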;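 further: plate controls were ATP control with full disassembly for no effect and ATP-gamma-S intact proteasomes for full effect; higher percent means more bead fluorescence retained so stronger block of disassembly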
# VLA-4 allo ag: allosterically activates the human VLA-4 integrin; activation, % at 10 µM (by protocol); Jurkat cells, LDV-FITC binding, flow cytometry; 24,000 tested, under 10 active; P13612; AID 528;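 active means fluorescent ligand binding to cells raised by more than 40% of the manganese-induced maximum; inconclusive means compound's own fluorescence above 85% of the ligand control signal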;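 further: 0% = ligand binding without compound and 100% = manganese-stimulated maximal binding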
# VLA-4 antagonist: inhibitors of LDV-FITC ligand binding to Mn2+-activated human VLA-4 integrin; 24,000 compounds, 0.2% hits; inhibition, % at 10 µM (by protocol); Jurkat cells, LDV-FITC binding with Mn2+, flow cytometry; 100% = Mn2+-driven binding gain fully reversed; AID 529;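 active means inhibition above 50%; inconclusive means compound itself fluorescent, judged against control cell fluorescence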;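 further: 0% = Mn2+ stimulated cells lacking compound and 100% = ligand binding without Mn2+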
# * = called active by the depositor; ? = inconclusive.
SMILES,Autofluor Jurkat,Proteasome disasm,VLA-4 allo ag,VLA-4 antagonist
O=C(NCC(c1cccnc1)N1CCN(c2ccc(F)cc2)CC1)Oc1ccccc1 (configuration not stated),1.2,2,-6,2
CC(C)[C@@]1(NC(=O)[C@@H]2C=C3c4cccc5[nH]cc(c45)C[C@H]3N(C)C2)O[C@@]2(O)[C@@H]3CCCN3C(=O)[C@H](Cc3ccccc3)N2C1=O,3.5*,18,?,?
